The record followed here is PubChem BioAssay (NCI).

This is part of a sample that, as a whole, favours compounds with a hit. Of some 83,000 tested, about 20% had one in any assay.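 The endpoint reported here, percent growth, reads 100 for growth as untreated, 0 for no net growth and -100 for all cells dead.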 Values without a mark were called inactive. The source made the active and inactive calls. How the source made its calls: active means growth percent below 10; inactive means the rest.

Some test systems named below: NCI-H23 lung; NCI-H226 lung; NCI-H322M lung; NCI-H460 lung; HOP-92 NSCLC; NCI-H522 lung; A549/ATCC NSCLC; 786-0 renal; COLO 205 colon; HOP-62 NSCLC.
Common to all, as to assay: NCI-60 one-dose screen, 48 h (100 = growth as untreated, 0 = no growth, -100 = all killed)
Common to all, as to settings: 10 µM

Turning to `CN1CCCN(Cc2ccc(C(=O)Nc3cccc(Nc4ccc5c(O)cccc5n4)c3)cc2C(F)(F)F)CC1`, the growth with NCI-H23 lung was -82.1% (active); in the test on NCI-H226 lung, 57.4%; in the test with NCI-H322M lung, -72.1% (active); in the test on NCI-H460 lung, -85.3% (active); in the test with HOP-92 NSCLC, -51.5% (active); in the test on NCI-H522 lung, -83.4% (active). The figures for the growth with A549/ATCC NSCLC, with 786-0 renal and with COLO 205 colon were -61.4% (active), -74.8% (active) and -64.4% (active), respectively.

For `CC(C)C(=O)Nc1ccc(C(=O)NC(=S)Nc2ccc(C(=O)O)cc2)cc1`, the growth in the test on NCI-H23 lung was 101%; in the test with NCI-H226 lung, 95.6%; in the test with NCI-H322M lung it was 105%; in the test with NCI-H460 lung it was 102%; with HOP-92 NSCLC it was 108%; in the test on NCI-H522 lung it was 90.6%. Also, the growth in the test on A549/ATCC NSCLC is 110%; with 786-0 renal it was 102%; in the test with COLO 205 colon, 105%.

Consider `Cc1ccc(C(=O)NNC(=O)CSc2nc3ccccc3c(=O)[nH]2)cc1`, for which the growth in the test on NCI-H23 lung is 98.5%; in the test on NCI-H226 lung it was 92.4%; in the test on NCI-H322M lung, 99.2%; in the test on NCI-H460 lung, 108%; in the test with HOP-92 NSCLC, 90.6%; in the test on NCI-H522 lung, 106%. In addition, the growth in the test on A549/ATCC NSCLC was 111%; in the test with 786-0 renal, 95.2%; in the test with COLO 205 colon, 97.8%.

For the compound `Cc1cccc(NC(=O)CSc2nc3ccc(F)cc3c(=O)n2-c2ccc(Cl)cc2)c1C`, the growth with NCI-H23 lung was 63%; in the test on NCI-H226 lung it was 21.5%; in the test on NCI-H322M lung, 81.6%; in the test with HOP-62 NSCLC, 26.5%; with NCI-H460 lung, 57.9%; with HOP-92 NSCLC, 26.9%. The figures for the growth in the test on NCI-H522 lung, in the test with 786-0 renal and in the test with COLO 205 colon were 77%, 34.7% and 94.7%, respectively.

`COc1ccc(C(=O)NC(=S)N2CCN(c3ncnc4c3cnn4-c3ccccc3)CC2)cc1`: the growth was 60% in the test on NCI-H23 lung; 9.11% (active) in the test with NCI-H226 lung; 66.8% in the test with NCI-H322M lung; 55.8% in the test with NCI-H460 lung; 32% in the test on HOP-92 NSCLC; 41.2% with NCI-H522 lung. In addition, the growth is 58.8% with A549/ATCC NSCLC, 82.8% in the test with 786-0 renal and 79.7% with COLO 205 colon.

As to `CN1CCN(c2ccc(C(=O)/C=C/c3cc(C(F)(F)F)ccc3Cl)cc2)CC1`, the growth in the test with NCI-H23 lung is -95.3% (active); in the test with NCI-H226 lung, -93% (active); with NCI-H322M lung, -94.8% (active); in the test with HOP-62 NSCLC it was -27.4% (active); in the test with NCI-H460 lung, -46.6% (active); in the test on HOP-92 NSCLC, -58.9% (active). Also, the figures for the growth with NCI-H522 lung, in the test with 786-0 renal and in the test on COLO 205 colon were -60.4% (active), -83.1% (active) and -97% (active), respectively.

As to `CN1C(=O)N(C)C2SC(N/N=C/c3ccc(F)cc3)=NC21` (stereo not given), the growth in the test on NCI-H23 lung is 63.5%; with NCI-H226 lung, 75.6%; with NCI-H322M lung, 97.4%; in the test with NCI-H460 lung, 32.6%; with HOP-92 NSCLC, 71.1%; with NCI-H522 lung, 14.7%. Also, the growth in the test with A549/ATCC NSCLC is 49.6%; in the test on 786-0 renal, 50.2%; in the test on COLO 205 colon, 46.5%.

As for `O=C(CSc1nnc(-c2ccc3nc(-c4ccccc4)[nH]c3c2)o1)Nc1ccc(Cl)cc1`, the growth is 21.4% in the test with NCI-H23 lung; 31.4% with NCI-H226 lung; 63.9% in the test with NCI-H322M lung; 62.9% in the test on HOP-62 NSCLC; 48.8% in the test with NCI-H460 lung; 79.1% with HOP-92 NSCLC. Besides, the growth was 28.7% in the test on NCI-H522 lung, 16.9% in the test with 786-0 renal and 73.2% with COLO 205 colon.

With `Brc1ccc(N/N=C/c2c[nH]c3ccccc23)nc1`, the growth in the test on NCI-H23 lung was 41.1%; in the test with NCI-H226 lung, 35.5%; with NCI-H322M lung, 47.6%; in the test with HOP-62 NSCLC, 32%; in the test on NCI-H460 lung, 9% (active); with HOP-92 NSCLC, -28.4% (active). The values for the growth in the test with NCI-H522 lung, in the test with 786-0 renal and with COLO 205 colon were 24.9%, 0.458% (active) and 48.8%, respectively.

Take `O=C1CCC(N2Cc3c(C#CCCCNC(=O)c4ccc(NC(=O)[C@@H]5NC6(CCCCC6)[C@@]6(C(=O)Nc7cc(Cl)ccc76)[C@H]5c5cccc(Cl)c5F)cc4)cccc3C2=O)C(=O)N1` (stereo not given in full): the growth is 74.4% in the test on NCI-H23 lung; 24.1% with NCI-H226 lung; 77.5% in the test with NCI-H322M lung; 33.1% in the test with NCI-H460 lung; 39.3% in the test on HOP-92 NSCLC; 70.3% in the test with NCI-H522 lung. In addition, the figures for the growth with A549/ATCC NSCLC, with 786-0 renal and in the test on COLO 205 colon were 34.5%, 48.4% and 70.5%, respectively.

As to `CN1CCN(Cc2ccc(NC(=O)c3cncc(C#Cc4cnc5ccc(N[C@H]6CCOC6)nn45)c3)cc2C(F)(F)F)CC1`, the growth was -80.4% (active) in the test on NCI-H23 lung; -89.1% (active) with NCI-H226 lung; -95.3% (active) in the test on NCI-H322M lung; -80% (active) in the test with HOP-62 NSCLC; -76.1% (active) in the test with NCI-H460 lung; -79.4% (active) in the test with HOP-92 NSCLC. The growth in the test with NCI-H522 lung is -69.1% (active); in the test with 786-0 renal it was -75.6% (active); in the test with COLO 205 colon, -79.6% (active).

With `O=C(Nc1nc2ccccc2s1)c1ccc(Br)cc1`, the growth in the test on NCI-H23 lung is 74%; with NCI-H226 lung, 67.4%; with NCI-H322M lung, 83.4%; in the test on NCI-H460 lung, 81.6%; with HOP-92 NSCLC, 100%; with NCI-H522 lung it was 75.3%. In addition, the growth with A549/ATCC NSCLC is 84.9%; in the test on 786-0 renal it was 99.6%; in the test on COLO 205 colon, 107%.

Take `Cc1ccn2c(C(=O)c3ccccc3)cc(-c3cc(-c4ccc(N(C)C)cc4)c(C#N)c(N)n3)c2c1`: the growth in the test on NCI-H23 lung was 46.1%; with NCI-H226 lung, 16.7%; with NCI-H322M lung it was 75.1%; in the test on NCI-H460 lung it was 56%; in the test on HOP-92 NSCLC, 23.6%; in the test with NCI-H522 lung, 79.4%. In addition, the growth was 45.9% in the test with A549/ATCC NSCLC, 21% with 786-0 renal and 66.2% with COLO 205 colon.

Regarding `O=C(CN1CCN(c2ncnc3c2cnn3-c2ccccc2)CC1)Nc1nncs1`, the growth in the test on NCI-H23 lung is -55.1% (active); in the test on NCI-H226 lung it was 43.9%; in the test with NCI-H322M lung, 84.8%; in the test with NCI-H460 lung, -22.1% (active); in the test with HOP-92 NSCLC, -70.9% (active); in the test on NCI-H522 lung, -79.3% (active). Also, the growth was -32.5% (active) in the test with A549/ATCC NSCLC, -80.9% (active) with 786-0 renal and -50.2% (active) with COLO 205 colon.

As for `CCOc1ccc(/C=N/NC(=O)Cn2nc(Cc3ccccc3)c3onc(C)c3c2=O)cc1`, the growth was 37.4% with NCI-H23 lung; -19.3% (active) with NCI-H226 lung; 50.5% in the test with NCI-H322M lung; 16.7% with NCI-H460 lung; -45.9% (active) in the test with HOP-92 NSCLC; 11.4% with NCI-H522 lung. In addition, the growth is 11.6% with A549/ATCC NSCLC, -51.9% (active) with 786-0 renal and 29.2% in the test with COLO 205 colon.

On to `Cc1cccc(-c2nc(Nc3ccccc3C(=O)O)c3ccccc3n2)c1`, for which the growth in the test on NCI-H23 lung was 20.8%; in the test with NCI-H226 lung, 36.1%; with HOP-62 NSCLC, 46.2%; in the test on NCI-H460 lung, 19.1%; with HOP-92 NSCLC it was -5.02% (active); in the test on NCI-H522 lung, 59.9%. Also, the results for the growth in the test on A549/ATCC NSCLC, in the test with 786-0 renal and with COLO 205 colon were 43.6%, 25% and 121%, respectively.

Consider `Cc1cc(=O)oc2cc(OCCCCOc3ccc(/C=C/C(=O)Nc4cccc(Cl)c4)cc3)ccc12`, for which the growth in the test on NCI-H23 lung was 57.2%; in the test on NCI-H322M lung it was 87.4%; with HOP-62 NSCLC it was 54.9%; in the test with NCI-H460 lung, 54.4%; with HOP-92 NSCLC it was 50.9%; with NCI-H522 lung, 60.3%. Further, the growth in the test on A549/ATCC NSCLC was 55.4%; with 786-0 renal, 54.7%; in the test on COLO 205 colon, 62.3%.

`Cc1cc(=O)oc2cc(OCCCCOc3ccc(/C=C/C(=O)Nc4ccc(F)c(Cl)c4)cc3)ccc12`: the growth with NCI-H23 lung is 87%; with NCI-H226 lung, 95.9%; with HOP-62 NSCLC it was 108%; with NCI-H460 lung, 86.7%; with HOP-92 NSCLC, 115%; with NCI-H522 lung, 94.6%. Besides, the results for the growth with A549/ATCC NSCLC, with 786-0 renal and with COLO 205 colon were 79.7%, 94.9% and 115%, respectively.

Regarding `COc1ccc(-c2cc(C(=O)N=Nc3c(O)[nH]c4ccc(F)cc34)c3ccccc3n2)cc1`, the growth was 44.4% with NCI-H23 lung; 68.3% with NCI-H226 lung; 76.4% with NCI-H322M lung; 44.2% in the test with NCI-H460 lung; 87.1% with HOP-92 NSCLC; 70.8% in the test with NCI-H522 lung. Further, the growth in the test on A549/ATCC NSCLC is 88.3%; in the test with 786-0 renal it was 63.5%; in the test on COLO 205 colon, 103%.

Regarding `O=C1Nc2cc(-c3ccc(NC(=O)c4cccs4)cc3)ccc2/C1=C/c1ccc[nH]1`, the growth in the test with NCI-H23 lung was 66.4%; with NCI-H226 lung it was 40.4%; in the test with HOP-62 NSCLC, 98.3%; in the test with NCI-H460 lung, 83%; with HOP-92 NSCLC, 104%; in the test with NCI-H522 lung, 79.4%. Besides, the growth with A549/ATCC NSCLC is 81.7%; in the test on 786-0 renal, 98.5%; in the test with COLO 205 colon, 99.7%.
